The text below walks through data of PubChem BioAssay (NCATS).

Several values for one entry are separate records, joined by “and”; a condition that tells them apart may be missing. Equal entries are not always repeated. Records with an inconclusive call do not appear. Unmarked numbers belong to inactive results. Activity calls are given as the source filed them. The call rests on the fitted dose curve; in most records, active means well fitted inhibition curve with a large enough effect; inconclusive means small, poorly fitted or top-dose-only effect; inactive means flat fitted curve, though single readings scatter.
Further: nearly all actives have a fitted effect of over 60% in size.
Potency means the concentration at half of the fitted maximal effect.

One assay has as its system TAB165. The assay can be described thus: qHTS profiling for inhibitors of Plasmodium falciparum proliferation (AID 504749).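 On activity, negative = inhibition: 0% = DMSO vehicle and full inhibition = artemisinin control.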 To be noted: P. falciparum in erythrocytes, SYBR Green DNA, 72 h; series mostly up to 28.7 µM; activity, negative = inhibition: at the top concentration. An outline of the steps: (§1)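 Parasite proliferation within erythrocytes, 72 h exposure. Endpoint: SYBR Green I fluorescence after overnight lysis at room temperature. Controls: 0.29 uM artemisinin, DMSO.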
On the technique in general: qHTS replaces the single test concentration by a dilution series.
For the compound `CC(CN1c2ccccc2Sc2ccccc21)N(C)C` (stereo unspecified), the “activity, negative = inhibition” value was 5.02%.
Same read-out and setting: as for `CC1=C(CC(=O)O)c2cc(F)ccc2/C1=C\c1ccc(S(C)=O)cc1` (stereo unspecified), the figure is -2.33%.
As for `O=C1NC(=O)[C@@]2(CCOc3ccc(F)cc32)N1`, the “activity, negative = inhibition” value was 5.69%.
For the compound `CSc1ccc2c(c1)N(CCC1CCCCN1C)c1ccccc1S2` (stereo unspecified), the Potency is 12.6 µM (active).

A further assay concerns W2. The assay is described as above. To be noted: P. falciparum in erythrocytes, SYBR Green DNA, 72 h; series mostly up to 28.7 µM; activity, negative = inhibition: at the top concentration. An outline of the steps: as §1
In the case of `C[C@](N)(Cc1ccc(O)cc1)C(=O)O`, the “activity, negative = inhibition” value was 5.72%.
In the case of `Cc1c(O)cccc1C(=O)N[C@@H](CSc1ccccc1)[C@H](O)CN1C[C@H]2CCCC[C@H]2C[C@H]1C(=O)NC(C)(C)C`, the Potency was 8.49 µM (active).
On the same count and under the same terms, as for `CN1CCCCC1CCN1c2ccccc2Sc2ccc(S(C)=O)cc21` (stereo unspecified), the figure is 1.9 µM (active); as for `CSc1ccc2c(c1)C(N1CCN(C)CC1)Cc1ccccc1S2` (stereo unspecified), 5.36 µM (active).
Take `CC(=O)c1ccc2c(c1)N(CCCN(C)C)c1ccccc1S2`: the Potency is 1.02 µM (active).
For the compound `[Cl][In]([Cl])[Cl]`, the Potency was 7.57 µM (active).
Take `OCCN1CCN(CCCN2c3ccccc3Sc3ccc(Cl)cc32)CC1`: the Potency was 3.22 µM (active).
Same read-out and setting: as for `NC(=O)N/N=C/c1ccc([N+](=O)[O-])o1`, the figure is 9.53 µM (active).
Regarding `C[C@]12C[C@H](O)[C@H]3[C@@H](CCC4=CC(=O)CC[C@@]43C)[C@@H]1CC[C@@H]2C(=O)CO`, the “activity, negative = inhibition” value was -29.1%.
Same read-out and setting: as for `C=Cc1c(C)c2cc3[nH]c(cc4nc(cc5nc(cc1[nH]2)C(C)=C5CCC(=O)O)C(CCC(=O)O)=C4C)c(C)c3C=C`, the figure is 7.72%; as for `CC1=C(/C=C/C(C)=C/C=C/C(C)=C/C(=O)O)C(C)(C)CCC1`, -11.5%.
Regarding `COCCOC(=O)C1=C(C)NC(C)=C(C(=O)OC/C=C/c2ccccc2)C1c1cccc([N+](=O)[O-])c1` (stereo unspecified), the Potency is 9.53 µM (active).
As for `CNCCC(Oc1ccc(C(F)(F)F)cc1)c1ccccc1` (stereo unspecified), the Potency was 3.79 µM (active).
Consider `CCN(CC)CCNC(=O)c1c(C)[nH]c(/C=C2\C(=O)Nc3ccc(F)cc32)c1C`, for which the Potency is 4.26 µM (active).
Still for that read-out and setting: as for `CC(=O)Oc1ccc(C2(c3ccc(OC(C)=O)cc3)C(=O)Nc3ccccc32)cc1`, the entry is “inactive”.
On the same count and under the same terms, as for `CN1CCN(C2Cc3ccccc3Sc3ccc(Cl)cc32)CC1` (stereo unspecified), the figure is 3.79 µM (active).
In the case of `COC(=O)C1=C(C)NC(C)=C(C(=O)OC)C1c1ccccc1[N+](=O)[O-]`, the “activity, negative = inhibition” value was -23.2%.
With `CN(C)CCCN1c2ccccc2Sc2ccc(Cl)cc21`, the Potency is 1.07 µM (active).
As to `O=C1NC(=O)[C@@]2(CCOc3ccc(F)cc32)N1`, the “activity, negative = inhibition” value is 0.601%.
As for `CNCCCC1c2ccccc2C=Cc2ccccc21`, the Potency is 0.51 µM (active).
Still for that read-out and setting: next, `CSc1ccc2c(c1)N(CCC1CCCCN1C)c1ccccc1S2` (stereo unspecified): 6.75 µM (active).

Another assay has as its system CRL-7250. Put plainly: Cytotoxic Profiling of Annotated Libraries Using Quantitative High-Throughput Screening (AID 1296008). On max response: on the % scale 0 is the no-effect control and ±100 the full control effect. To be noted: Five cell lines viability, CellTiter-Glo ATP luminescence, 48-72 h; max response: stronger effect = lower value. An outline of the steps: (§2)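 Compounds were pin-transferred onto cells and incubated 48 or 72 hr at 37 degree Celsius, 95% humidity. CellTiter-Glo was added, plates sat 10 min at room temperature, then ATP-coupled luminescence was imaged as the viability read-out.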
As for `CN1CCCCC1CCN1c2ccccc2Sc2ccc(S(C)=O)cc21` (stereo unspecified), the result was inactive.
As for `CCN(CC)CCSC(=O)C(c1ccccc1)c1ccccc1`, the max response was -12.1%.
The same measure, in the same setting: as for `O=C1Nc2ccc(Cl)cc2[C@@](C#CC2CC2)(C(F)(F)F)O1`, the figure is -9.32% and 4.5%.
As for `CC(C)c1c(C(=O)Nc2ccccc2)c(-c2ccccc2)c(-c2ccc(F)cc2)n1CC[C@@H](O)C[C@@H](O)CC(=O)O`, the Potency was 6.68 µM (active) and 2.73 µM (active).
Turning to `CC1(C)Oc2ccc(C#N)cc2[C@@H](N2CCCC2=O)[C@@H]1O`, the result was inactive.
On to `NC(=O)N/N=C/c1ccc([N+](=O)[O-])o1`, for which the max response is -6.15%.
With `CCN(CC)CCCC(C)Nc1c2ccc(Cl)cc2nc2ccc(OC)cc12` (stereo unspecified), the Potency is 16.8 µM (active).
For `C[C@]12C[C@H](O)[C@H]3[C@@H](CCC4=CC(=O)CC[C@@]43C)[C@@H]1CC[C@@H]2C(=O)CO`, the max response was 3.36%.
On the same count and under the same terms, as for `CN1CCN(C2Cc3ccccc3Sc3ccc(Cl)cc32)CC1` (stereo unspecified), the figure is -15.1%.
As for `CC(CN(C)C)CN1c2ccccc2CCc2ccccc21` (stereo unspecified), the compound was classed as inactive.
For `OCc1cc(C(O)CNCCCCCCOCCCCc2ccccc2)ccc1O` (stereo unspecified), the max response was -15.6%.
Still for that read-out and setting: next, `COC(=O)C1=C(C)NC(C)=C(C(=O)OC)C1c1ccccc1[N+](=O)[O-]`: -7.51%.

The next assay concerns HEK293. The description is as above. The settings on record: Five cell lines viability, CellTiter-Glo ATP luminescence, 48-72 h; max response: stronger effect = lower value. An outline of the steps:
as §2
(In general: Cellular ATP, detected with luciferase, serves as a proxy for viable cell number.)
Consider `CSc1ccc2c(c1)C(N1CCN(C)CC1)Cc1ccccc1S2` (stereo unspecified), for which the Potency is 16.8 µM (active).
Regarding `[Cl][In]([Cl])[Cl]`, the max response is 1.84%.
On to `OCCN1CCN(CCCN2c3ccccc3Sc3ccc(Cl)cc32)CC1`, for which the Potency is 11.9 µM (active).
Regarding `CC(=O)O[C@@]12CO[C@@H]1C[C@H](O)[C@@]1(C)C(=O)[C@H](O)C3=C(C)[C@@H](OC(=O)[C@H](O)[C@@H](NC(=O)OC(C)(C)C)c4ccccc4)C[C@@](O)([C@@H](OC(=O)c4ccccc4)[C@H]21)C3(C)C`, the Potency is 0.0021 µM (active).
Turning to `CC1(C)Oc2ccc(C#N)cc2[C@@H](N2CCCC2=O)[C@@H]1O`, the max response was -3.16%.
As to `CCN(CC)CCCC(C)Nc1c2ccc(Cl)cc2nc2ccc(OC)cc12` (stereo unspecified), the Potency is 7.5 µM (active) and 3.17 µM (active).
As to `C[C@]12C[C@H](O)[C@H]3[C@@H](CCC4=CC(=O)CC[C@@]43C)[C@@H]1CC[C@@H]2C(=O)CO`, the compound was classed as inactive.
As to `C=Cc1c(C)c2cc3[nH]c(cc4nc(cc5nc(cc1[nH]2)C(C)=C5CCC(=O)O)C(CCC(=O)O)=C4C)c(C)c3C=C`, the max response is -10.7%.
`CCN(CC)CCNC(=O)c1c(C)[nH]c(/C=C2\C(=O)Nc3ccc(F)cc32)c1C`: the Potency is 8.41 µM (active).
With `CC(=O)Oc1ccc(C2(c3ccc(OC(C)=O)cc3)C(=O)Nc3ccccc32)cc1`, the max response was 1.93%.
On to `COC(=O)C1=C(C)NC(C)=C(C(=O)OC)C1c1ccccc1[N+](=O)[O-]`, for which the max response is -14.4%.
With `COc1ccc2cc1Oc1ccc(cc1)C[C@H]1c3c(cc4c(c3Oc3cc5c(cc3OC)CCN(C)[C@@H]5C2)OCO4)CCN1C`, the Potency is 10.6 µM (active) and 7.31 µM (active).
The same measure, in the same setting: as for `NC1[C@H]2CN(c3nc4c(cc3F)c(=O)c(C(=O)O)cn4-c3ccc(F)cc3F)C[C@@H]12` (stereo partly specified), the figure is 15 µM (active); as for `CC(CN1c2ccccc2Sc2ccccc21)N(C)C` (stereo unspecified), 11.9 µM (active).
